Measured values published in PubChem BioAssay.
The source made the active and inactive calls.

Legend:
[1] = test system: Plasmodium falciparum Sir2 (PF13_0152, Sir2A); assay: Plasmodium falciparum Sir2A binding compounds – biochemical, small-molecule microarray, 635 nm fluorescence, primary screen (AID 1098); details: fluorescence 635 nm, higher = more signal;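 further: score merges spot fluorescence intensity with its signal-to-noise ratio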
[2] = probe aDKK1 binding to arrayed compounds – biochemical, biotinylated probe, 635/667 nm fluorescence, primary screen (AID 1099); details: small-molecule microarray, higher = more signal;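 further: score merges 667nm spot fluorescence with signal to noise across triplicate slides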
[3] = probe aCHRDL2 binding to arrayed compounds – biochemical, biotinylated probe, 635/667 nm fluorescence, primary screen (AID 1100); details: small-molecule microarray, higher = more signal
[4] = change in splice reporter luminescence, either direction, cell-based, HEK293, spliceosome inhibition project, primary screen (AID 1101); details: HEK293 splicing luciferase reporter, 24 h, higher = more signal, called active from +8 up or from −8 down;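 further: HEK293 cells carrying a splicing-competent luciferase reporter gene; test concentration not given here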
[5] = biological target: Fibroblast growth factor 10 (Homo sapiens) (UniProt O15520); assay: compounds binding fibroblast growth factor 10 – biochemical, small-molecule microarray, 635 nm fluorescence, primary screen (AID 1102); details: FGF10 binding, fluorescence 635 nm, higher = more signal
[6] = test system: glycogen synthase kinase-3 (GSK3A per assay name; protocol says GSK3B); assay: compounds binding glycogen synthase kinase-3 – biochemical, small-molecule microarray, 635 nm fluorescence, GSK3A, primary screen (AID 1103); details: fluorescence 635 nm, higher = more signal; further: the record names both GSK3A and GSK3B
[7] = biological target: Epidermal growth factor receptor (Homo sapiens) (UniProt P00533); assay: compounds binding epidermal growth factor receptor – biochemical, small-molecule microarray, 635 nm fluorescence, primary screen (AID 1104); details: EGFR binding, higher = more signal;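 further: score merges 667 nm emission intensity with spot signal to noise over triplicate slides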
[8] = biological target: Follistatin-related protein 3 (Homo sapiens) (UniProt O95633); assay: compounds binding follistatin-related protein 3 – biochemical, small-molecule microarray, 635 nm fluorescence, primary screen (AID 1105); details: FSTL3 binding, higher = more signal;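 further: score merges emission near 667 nm and signal to noise per printed spot across three slides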
[9] = biological target: Dickkopf-related protein 1 (Homo sapiens) (UniProt O94907); assay: small molecules binding DKK1 protein – biochemical, small-molecule microarray, 635 nm fluorescence scan, primary screen (AID 1106); details: higher = more signal;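 further: score merges emission near 667 nm with signal to noise over three replicate slides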
[10] = test system: Inhibin beta A chain (activin A); assay: small molecules binding activin A – biochemical, small-molecule microarray, 635 nm fluorescence scan, primary screen (AID 1107); details: INHBA, higher = more signal;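 further: mouse activin A protein probed at 4.33 µg/mL on printed slides; score merges bound-protein fluorescence near 667 nm with spot signal-to-noise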
[11] = test system: Human papillomavirus type 1a protein E7 (residues 44-93); assay: small molecules binding HPV E7 44-93 – biochemical, small-molecule microarray, residues 44-93, 635 nm fluorescence, primary screen (AID 1108); details: fluorescence 635 nm, higher = more signal;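 further: E7 fragment applied at 1 µg/mL in TBST for 1 h at 4 C; score combines spot fluorescence with its signal to noise ratio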
[12] = hepatitis C replication reporter changes, two-sided – Huh7 cells, luciferase reporter, HCV replication inhibitor project, primary screen (AID 1109); details: Huh7 HCV replicon luciferase reporter, 48 h; higher = more signal;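 further: huh7 hepatoma cells harbouring a luciferase neomycin HCV replicon reporter; luciferase luminescence as measure of HCV replicon replication; test concentration not given here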
[13] = biological target: Left-right determination factor 2 (Homo sapiens) (UniProt O00292); assay: small molecules binding LEFTY2 protein – biochemical, small-molecule microarray, 635 nm fluorescence scan, primary screen (AID 1110); details: higher = more signal
[14] = biological target: Calmodulin-1 (Homo sapiens) (UniProt P0DP23); assay: small molecules binding calmodulin-1 with EGTA – biochemical, small-molecule microarray, Cy5-labelled CALM1, profiling panel (AID 1111); details: Cy5-CALM1 binding fluorescence, higher = more signal;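 further: labelled calmodulin applied in Tris saline Tween buffer holding calcium plus EGTA and DTT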
[15] = biological target: Calmodulin-1 (Homo sapiens) (UniProt P0DP23); assay: small molecules binding Ca-loaded calmodulin-1 – biochemical, small-molecule microarray, Cy5-labelled CALM1, plus calcium, artefact control for SMM control-protein annotation, profiling panel (AID 1112); details: Cy5-CALM1 binding fluorescence, higher = more signal;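 further: score merges spot fluorescence with signal to noise from triplicate slides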
[16] = probe aWnt5a binding to arrayed compounds – biochemical, biotinylated probe, 635/667 nm fluorescence, primary screen (AID 1113); details: small-molecule microarray, higher = more signal;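 further: score merges 667 nm fluorescence intensity with signal-to-noise per printed feature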
[17] = probe aShh binding to arrayed compounds – biochemical, biotinylated probe, 635/667 nm fluorescence, primary screen (AID 1114); details: small-molecule microarray, higher = more signal;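 further: probe is biotin-labelled aShh protein from a stem cell growth factor screen; measures binding of labelled protein to compounds printed on the slide; score merges feature fluorescence at 667 nm with signal-to-noise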
[18] = probe aNog binding to arrayed compounds – biochemical, biotinylated probe, 635/667 nm fluorescence, primary screen (AID 1115); details: small-molecule microarray, higher = more signal;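 further: probe is biotinylated aNog protein used at 0.15 µg/mL for 1 h at 4 C; z-score combines 667 nm fluorescence of each spot with its signal to noise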
[19] = biological target: Torsin-1A-interacting protein 1 (Homo sapiens) (UniProt Q5JTV8); assay: compound microarray binding of lysate hLAP1 – cell lysate, small-molecule microarray, COS7 lysate, 635/667 nm fluorescence, primary screen (AID 1116); details: 635 nm fluorescence, higher = more signal
[20] = biological target: Alpha-bungarotoxin (Bungarus multicinctus) (UniProt P60615); assay: compounds binding labelled alpha-BTX control protein – biochemical, small-molecule microarray, Alexa647 label, 635/667 nm fluorescence, artefact control for SMM control protein annotation, profiling panel (AID 1117); details: alpha-BTX-A647 binding fluorescence, higher = more signal
Alpha-bungarotoxin (Bungarus multicinctus), sequence (P60615 whole entry, looked up): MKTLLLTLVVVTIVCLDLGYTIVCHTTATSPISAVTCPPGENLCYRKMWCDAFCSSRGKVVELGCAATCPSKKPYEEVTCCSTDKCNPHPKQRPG

Epidermal growth factor receptor (Homo sapiens), sequence (P00533 whole entry, looked up): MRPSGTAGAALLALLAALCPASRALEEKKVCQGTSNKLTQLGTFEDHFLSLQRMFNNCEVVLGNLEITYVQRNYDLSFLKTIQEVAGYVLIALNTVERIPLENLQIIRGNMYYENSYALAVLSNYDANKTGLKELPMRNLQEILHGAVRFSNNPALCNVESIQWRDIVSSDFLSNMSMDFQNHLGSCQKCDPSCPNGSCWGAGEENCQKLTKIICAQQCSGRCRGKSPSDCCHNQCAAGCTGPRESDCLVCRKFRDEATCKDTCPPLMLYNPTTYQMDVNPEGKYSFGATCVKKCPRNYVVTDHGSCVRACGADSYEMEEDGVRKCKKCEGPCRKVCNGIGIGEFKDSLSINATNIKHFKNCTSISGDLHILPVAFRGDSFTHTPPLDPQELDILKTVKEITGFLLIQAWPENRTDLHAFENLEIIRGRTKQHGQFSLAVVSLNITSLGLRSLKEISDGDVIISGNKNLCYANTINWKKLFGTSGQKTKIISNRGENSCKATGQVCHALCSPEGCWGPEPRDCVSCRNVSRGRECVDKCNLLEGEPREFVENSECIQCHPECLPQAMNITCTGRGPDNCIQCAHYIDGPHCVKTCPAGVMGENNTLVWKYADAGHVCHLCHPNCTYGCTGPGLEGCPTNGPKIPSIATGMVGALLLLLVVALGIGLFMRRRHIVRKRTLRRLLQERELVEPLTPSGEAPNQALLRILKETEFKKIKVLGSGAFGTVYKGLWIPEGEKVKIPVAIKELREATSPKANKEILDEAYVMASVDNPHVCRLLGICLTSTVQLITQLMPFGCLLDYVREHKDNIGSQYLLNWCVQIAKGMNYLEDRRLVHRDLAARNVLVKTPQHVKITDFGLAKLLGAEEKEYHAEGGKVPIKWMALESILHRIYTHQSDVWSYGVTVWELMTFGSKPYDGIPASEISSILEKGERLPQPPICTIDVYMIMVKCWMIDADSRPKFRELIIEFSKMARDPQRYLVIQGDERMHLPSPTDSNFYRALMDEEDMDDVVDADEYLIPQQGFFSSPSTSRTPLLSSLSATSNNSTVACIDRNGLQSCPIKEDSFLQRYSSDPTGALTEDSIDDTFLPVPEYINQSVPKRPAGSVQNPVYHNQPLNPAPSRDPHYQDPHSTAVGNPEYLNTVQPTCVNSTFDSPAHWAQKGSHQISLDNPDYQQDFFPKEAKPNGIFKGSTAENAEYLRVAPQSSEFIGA
Follistatin-related protein 3 (Homo sapiens), sequence (O95633 whole entry, looked up): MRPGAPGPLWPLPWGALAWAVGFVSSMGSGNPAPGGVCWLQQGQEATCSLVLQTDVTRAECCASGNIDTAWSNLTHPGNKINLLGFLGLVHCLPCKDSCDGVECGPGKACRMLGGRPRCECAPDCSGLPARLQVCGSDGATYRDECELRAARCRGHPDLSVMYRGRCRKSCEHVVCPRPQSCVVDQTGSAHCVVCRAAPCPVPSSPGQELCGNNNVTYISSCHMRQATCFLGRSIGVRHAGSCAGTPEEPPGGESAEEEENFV
Left-right determination factor 2 (Homo sapiens), sequence (O00292 whole entry, looked up): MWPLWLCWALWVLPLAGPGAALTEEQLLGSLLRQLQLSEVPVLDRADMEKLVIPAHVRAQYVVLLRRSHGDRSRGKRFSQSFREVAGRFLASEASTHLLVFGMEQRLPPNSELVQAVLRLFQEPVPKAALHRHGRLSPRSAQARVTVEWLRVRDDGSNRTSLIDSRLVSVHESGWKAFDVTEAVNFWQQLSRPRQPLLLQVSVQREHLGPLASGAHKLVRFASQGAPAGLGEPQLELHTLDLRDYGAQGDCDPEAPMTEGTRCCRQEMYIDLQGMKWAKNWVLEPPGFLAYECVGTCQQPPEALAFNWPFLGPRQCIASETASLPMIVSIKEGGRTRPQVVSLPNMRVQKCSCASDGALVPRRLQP
Dickkopf-related protein 1 (Homo sapiens), sequence (O94907 whole entry, looked up): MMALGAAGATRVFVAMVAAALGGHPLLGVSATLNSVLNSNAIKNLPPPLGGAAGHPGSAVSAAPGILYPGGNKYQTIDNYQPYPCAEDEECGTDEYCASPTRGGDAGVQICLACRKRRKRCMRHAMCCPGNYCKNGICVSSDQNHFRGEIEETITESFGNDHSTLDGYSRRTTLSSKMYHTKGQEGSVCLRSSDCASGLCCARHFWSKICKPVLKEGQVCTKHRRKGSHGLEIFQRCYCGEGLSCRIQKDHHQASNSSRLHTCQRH
Fibroblast growth factor 10 (Homo sapiens), sequence (O15520 whole entry, looked up): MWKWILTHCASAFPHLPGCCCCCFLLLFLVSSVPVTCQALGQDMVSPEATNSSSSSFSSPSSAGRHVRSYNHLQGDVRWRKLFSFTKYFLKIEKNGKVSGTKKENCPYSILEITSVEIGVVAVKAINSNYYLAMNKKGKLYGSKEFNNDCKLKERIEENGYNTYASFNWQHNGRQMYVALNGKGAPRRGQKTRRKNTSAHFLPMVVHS
Torsin-1A-interacting protein 1 (Homo sapiens), sequence (Q5JTV8 whole entry, looked up): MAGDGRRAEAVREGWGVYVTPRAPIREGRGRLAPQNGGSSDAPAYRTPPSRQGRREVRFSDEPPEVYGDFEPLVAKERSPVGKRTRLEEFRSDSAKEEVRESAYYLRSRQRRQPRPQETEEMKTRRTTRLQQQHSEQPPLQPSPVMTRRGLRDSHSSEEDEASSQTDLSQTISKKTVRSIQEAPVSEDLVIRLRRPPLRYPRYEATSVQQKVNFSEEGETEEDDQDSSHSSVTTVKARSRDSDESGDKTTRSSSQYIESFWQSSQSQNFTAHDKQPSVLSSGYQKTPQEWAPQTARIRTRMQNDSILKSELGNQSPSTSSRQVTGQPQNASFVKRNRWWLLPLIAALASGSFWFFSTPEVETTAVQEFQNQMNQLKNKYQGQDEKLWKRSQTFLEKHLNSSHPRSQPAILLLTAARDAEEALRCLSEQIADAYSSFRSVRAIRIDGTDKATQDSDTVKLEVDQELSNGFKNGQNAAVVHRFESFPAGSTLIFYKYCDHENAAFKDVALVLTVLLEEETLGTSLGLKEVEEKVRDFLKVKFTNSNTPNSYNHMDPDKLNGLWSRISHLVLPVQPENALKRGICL

| SMILES | composite z-score [1] | composite z-score [2] | composite z-score [3] | z-score [4] | composite z-score [5] | composite z-score [6] | composite z-score [7] | composite z-score [8] | composite z-score [9] | composite z-score [10] | composite z-score [11] | z-score [12] | composite z-score [13] | composite z-score [14] | composite z-score [15] | composite z-score [16] | composite z-score [17] | composite z-score [18] | composite z-score [19] | composite z-score [20] |
| --- | --- | --- | --- | --- | --- | --- | --- | --- | --- | --- | --- | --- | --- | --- | --- | --- | --- | --- | --- | --- |
| NCCCCCCNC(=O)[C@@H]1C[C@@H]2C(=O)N3CCC[C@H]3C(=O)N2[C@@H]1c1ccc(O)cc1 | 1.27 | 0.0265 | 0.0978 | 0.364 (inactive) | 1.01 | 1.3 | 0.235 | 0.318 | 1.02 | 0.123 | 1.31 | 0.808 | 1.31 | 0.718 | 0.683 | 0.0049 | 0.0328 | -0.157 | 0.557 | 0.705 |
| C[C@H]1ON(c2ccc(C(=O)OC(C)(C)C)cc2)[C@@H](c2ccc(O)cc2)[C@@H]1C(=O)N1C(=O)OC[C@@H]1c1ccccc1 | 1.12 | -0.0999 | -0.232 | 0.242 (inactive) | 0.994 | 1.28 | 0.554 | 1.16 | 0.624 | -0.0428 | 0.644 | -3.09 | 0.465 | 0.403 | -0.32 | -0.0977 | -0.341 | -0.383 | 0.165 | 0.413 |
| CCCCN1CC=CC23O[C@@H]4C=CCOC(=O)[C@@H]4[C@H]2C(=O)N(C(C)CO)[C@@H]3C1=O (stereo not given in full) | 1.1 | 0.198 | 0.774 | 0.408 (inactive) | -0.291 | -1.44 | -1.21 | -1.22 | -1.14 | 0.286 | -1.31 | -0.748 | -1.29 | -0.397 | 0.5 | -0.169 | -0.209 | 0.26 | -0.194 | -0.714 |
| COc1ccccc1CN1C(=O)c2ccccc2[C@](Cc2ccccc2I)(C(=O)NC(C)C)[C@@H]1c1ccc(CO)cc1 | 0.672 | -0.132 | -0.0563 | -0.691 (inactive) | 1.32 | 1.3 | 0.457 | 1.28 | 0.312 | -0.0084 | 1.46 | -2.22 | 0.242 | 0.704 | 0.0649 | -0.0455 | 0.131 | -0.402 | 0.855 | 1.41 |
| COc1ccc([Si](C)(C)[C@@H]2[C@@H](CCO)O[C@]3(C(=O)N(Cc4cccc(N5C(=O)c6ccccc6Oc6ccccc65)c4)c4ccccc43)[C@H]2C)cc1 | 0.307 | 0.0163 | 0.444 | -1.19 (inactive) | -0.502 | -0.735 | -0.717 | -0.491 | -0.812 | 0.233 | 0.405 | -4.56 | -0.704 | 0.949 | 0.646 | -0.208 | -0.221 | -0.0641 | 0.0437 | -0.115 |
| [N-]=[N+]=Nc1ccccc1C[C@@]1(C(=O)O)N=C(c2ccc(OCCCO)cc2)O[C@@H]1c1ccccc1 | 1.56 | 0.609 | 0.945 | -0.282 (inactive) | 0.0372 | 0.0458 | -0.423 | 0.126 | -0.829 | 0.638 | 1.3 | 1.34 | -0.862 | 1.73 | 0.294 | -0.0566 | 0.191 | 0.905 | 0.24 | 1.08 |
| CN1C(=O)C2C(C1=O)C1C=C(c3ccc(CO)cc3)C2C(c2cccs2)N1Cc1cccc(OC(F)(F)F)c1 (stereo not given) | 1.06 | 0.0564 | -0.137 | -0.243 (inactive) | 1.07 | 1.27 | 0.0302 | 1.17 | 0.483 | 0.614 | 1.4 | -1.3 | 0.526 | 1.1 | 0.334 | 0.0077 | -0.0749 | -0.251 | 0.291 | 1.43 |
| O=C1NC(=O)C2C1C=CC(C(O)c1ccc3c(c1)OCO3)N2Nc1ccccn1 (stereo not given) | 0.165 | 0.301 | 0.555 | -0.653 (inactive) | 0.212 | 0.0668 | 0.722 | 1.39 | 0.388 | 1.64 | -0.945 | 0.0264 | 0.324 | 0.151 | -0.197 | -0.0524 | -0.0769 | 0.677 | 0.493 | 0.498 |
| O=C(N1CCCCC1)[C@@]1(Cc2ccccc2)COC(c2ccc(OCCCO)cc2)=N1 | 1.48 | 1.11 | 1.25 | 0.419 (inactive) | 1.44 | 0.705 | -0.153 | 0.12 | -0.275 | 0.691 | 0.242 | -1.98 | -0.462 | 2.02 | 1.23 | 0.113 | 0.253 | 0.293 | 0.996 | 1.83 |
| O=C1c2ccccc2[C@@]2(Cc3ccccc3N(C3CC3)C2=O)[C@H](c2ccc(CO)cc2)N1C1CCCCC1 | -1.5 | 0.16 | 0.615 | -0.402 (inactive) | -0.364 | -0.492 | -0.412 | -0.558 | -0.526 | 0.5 | 0.0731 | 0.056 | -0.825 | 0.0762 | 0.347 | -0.096 | 0.107 | -0.0165 | -0.502 | 0.233 |
| Cc1ccc(S[C@]2(C(=O)NC(C)C)CC(=O)N(Cc3ccccc3C(F)(F)F)[C@@H]2c2ccc(CO)cc2I)cc1 | 1.29 | 0.386 | 1.09 | -1.42 (inactive) | -1.41 | -1.1 | -1.64 | -1.29 | -1.7 | 0.889 | 0.187 | -2.54 | -0.796 | -0.301 | 0.0016 | -0.13 | -0.0769 | -0.0965 | -0.0123 | 1.65 |
| CCCN1C(=O)[C@]2(Cc3ccccc3)N=C(c3ccc(OCCCO)cc3)O[C@@H]2c2ccccc21 | 1.25 | 0.206 | 0.41 | -1.41 (inactive) | 1.24 | 1.32 | 0.642 | 0.928 | 0.223 | 0.808 | 1.06 | -2.7 | 0.118 | 1.14 | -0.422 | 0.027 | -0.231 | -0.646 | 0.42 | 1.33 |
| C=CCN1C(=O)[C@]2(CC=C)N=C(c3ccc(OCCCO)cc3)O[C@@H]2c2ccccc21 | 1.08 | 0.945 | 1.1 | -0.436 (inactive) | 0.506 | 0.777 | 0.925 | 1.18 | 0.95 | 1.38 | 1.37 | -2.63 | 0.503 | 1.94 | 0.541 | 0.123 | 0.0253 | 0.0962 | 1.14 | 1.08 |
